We go through 28 compounds from PubChem BioAssay (NCATS).

Assay [1] addresses Cytochrome P450 3A4 (Homo sapiens) (UniProt P08684). Briefly: qHTS Assay for Inhibitors and Substrates of Cytochrome P450 3A4 (AID 884). Also: nearly all actives have a fitted effect of over 50% in size. Also: potency is read from the fitted curve at half-maximal effect. As to activity change, negative = inhibition: series mostly up to about 57 µM; % is scaled to controls: 0 for no effect and ±100 for the full control effect. An outline of the steps: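 20 nM human CYP3A4 with 25 uM Luciferin-PPXE (at KM) in 200 mM KPO4, preincubated 10 min with compound; NADPH regeneration started a 60 min RT reaction. Luciferin detected by luminescence, normalized to 57 uM ketoconazole as full inhibition.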
On the technique in general: qHTS replaces the single test concentration by a dilution series.

Assay [2] has the same target. Briefly: qHTS Assay for Activators of Cytochrome P450 3A4 (AID 885). Also: nearly all actives have a fitted effect of over 65% in size. Also: potency is read from the fitted curve at half-maximal effect. The gist of the method:
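Human CYP3A4 (20 nM) with Luciferin-PPXE at 25 uM (its KM) in 200 mM KPO4; 10 min compound preincubation, then NADPH regeneration and 60 min reaction at RT. Luciferin read by luminescence; normalized to 57 uM ketoconazole full inhibition.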

Assay [3] concerns the target Cytochrome P450 2C9 (Homo sapiens) (UniProt P11712). Briefly: qHTS Assay for Inhibitors and Substrates of Cytochrome P450 2C9 (AID 883). Also: nearly all actives have a fitted effect of over 60% in size. Also: potency is read from the fitted curve at half-maximal effect. As to activity change, negative = inhibition: % is scaled to controls: 0 for no effect and ±100 for the full control effect. An outline of the steps:
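CYP2C9 deoxyluciferin hydroxylation, 37C, 60 min with NADPH regeneration; 10nM enzyme, 100uM Luciferin-H (KM). Glo detection reagent stopped reaction; luminescence normalized to sulphaphenazole (57uM) full inhibition.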

Assay [4] concerns the target Cytochrome P450 2D6 (Homo sapiens) (UniProt P10635). Put plainly: qHTS Assay for Inhibitors and Substrates of Cytochrome P450 2D6 (AID 891). Also: nearly all actives have a fitted effect of over 60% in size. Also: potency is read from the fitted curve at half-maximal effect.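 As to activity change, negative = inhibition: luciferin methyl ether substrate demethylated by CYP2D6 with NADPH regeneration; % is scaled to controls: 0 for no effect and ±100 for the full control effect.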 An outline of the steps:
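Human CYP2D6 (5 nM) with 30 uM Luciferin-ME EGE (at Km) in 100 mM KPO4, compound preincubated 10 min, then NADPH regeneration system for 60 min at room temperature. Luciferin read by luminescence; normalized to 1.43 uM quinidine.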

Assay [5] addresses Cytochrome P450 2C19 (Homo sapiens) (UniProt P33261). Put plainly: qHTS Assay for Inhibitors and Substrates of Cytochrome P450 2C19 (AID 899). Also: nearly all actives have a fitted effect of over 60% in size. Also: potency is read from the fitted curve at half-maximal effect. As to activity, negative = inhibition: % is scaled to controls: 0 for no effect and ±100 for the full control effect. The gist of the method:
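In 50mM KPO4, the reaction held 5nM enzyme and KM-level (10uM) Luciferin-H EGE; it ran 60 min at 37C after NADPH regeneration and a 10 min compound preincubation. Luminescence values were scaled to 57uM ketoconazole as complete inhibition.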

Assay [6] in a line: Confirmation and Secondary Assay for Modulators of Hemoglobin Beta Chain Splicing at IVS2 654 locus (AID 910).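 Also: per-well total GFP intensity by laser scanning cytometry after 2-day treatment; % of control where 0% means no effect.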 The gist of the method: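 HeLa cells stably carrying EGFP interrupted by mutant beta-globin IVS2-654 intron (CMV-driven) were treated with compound for 2 days at 37C; corrected splicing was scored as total peak GFP intensity per well (488 nm excitation, 500-520 nm emission).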

A short description of assay [7]: Confirmation and Secondary Assay for Modulators of Hemoglobin Beta Chain Splicing at IVS2 705 locus (AID 930).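 Also: HeLa cells stably expressing the EGFP-705 splicing reporter; GFP fluorescence per well restored by corrected splicing of the IVS2-705 intron in EGFP; series mostly up to about 46 µM; % of control where 0% means no effect.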 The gist of the method:
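Secondary splice-site specificity test uses HeLa expressing CMV-driven EGFP interrupted by IVS2-705; cells were treated 2 days at 37C with 500 nM antisense PNA as positive control.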

The target of assay [8] is Alpha-galactosidase (Coffea arabica) (UniProt Q42656). Put plainly: Counterscreen for Glucocerebrosidase Inhibitors: qHTS Assay for Coffee Bean alpha-Galactosidase at pH 4.5 (AID 957).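 Also: series mostly up to about 77 µM; plate controls were enzyme alone for no effect and no enzyme for full effect.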 An outline of the steps: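 Coffee bean enzyme (2 nM) with 80 uM 4-methylumbelliferyl alpha-D-galactopyranoside in 50 mM citric acid, 0.005% Tween-20, pH 4.5, 20 min at room temperature; compounds 0.7 nM–77 uM. Stopped at pH 10, fluorescence 365/440 nm; AC50 from Hill fits.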

Unmarked numbers belong to inactive results. Records with an inconclusive call do not appear. Calls of active or inactive are those of the source. Calls follow the shape of the dose curve; as a rule, active = well fitted curve in the direction sought with a large enough effect; inconclusive = small, poorly fitted or top-dose-only effect, or another doubt; inactive = no such curve, though single readings can be large; an effect the other way counts as inactive or inconclusive.

Cytochrome P450 2D6 (Homo sapiens), sequence (P10635 whole entry, looked up): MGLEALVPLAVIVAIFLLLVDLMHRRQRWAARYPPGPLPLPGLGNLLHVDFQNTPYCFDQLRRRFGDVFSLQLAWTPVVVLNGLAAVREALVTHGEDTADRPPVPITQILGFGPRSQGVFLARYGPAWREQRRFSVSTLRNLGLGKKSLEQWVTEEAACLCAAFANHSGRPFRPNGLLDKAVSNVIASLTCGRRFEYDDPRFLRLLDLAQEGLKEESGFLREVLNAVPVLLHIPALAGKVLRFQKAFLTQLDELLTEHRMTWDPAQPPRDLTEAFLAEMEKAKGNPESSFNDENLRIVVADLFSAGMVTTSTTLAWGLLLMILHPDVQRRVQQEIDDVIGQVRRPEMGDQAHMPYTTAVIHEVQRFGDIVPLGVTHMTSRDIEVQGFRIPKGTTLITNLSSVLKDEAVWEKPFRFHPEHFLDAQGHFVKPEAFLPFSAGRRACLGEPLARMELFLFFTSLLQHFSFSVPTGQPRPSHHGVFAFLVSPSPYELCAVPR
Cytochrome P450 2C9 (Homo sapiens), sequence (P11712 whole entry, looked up): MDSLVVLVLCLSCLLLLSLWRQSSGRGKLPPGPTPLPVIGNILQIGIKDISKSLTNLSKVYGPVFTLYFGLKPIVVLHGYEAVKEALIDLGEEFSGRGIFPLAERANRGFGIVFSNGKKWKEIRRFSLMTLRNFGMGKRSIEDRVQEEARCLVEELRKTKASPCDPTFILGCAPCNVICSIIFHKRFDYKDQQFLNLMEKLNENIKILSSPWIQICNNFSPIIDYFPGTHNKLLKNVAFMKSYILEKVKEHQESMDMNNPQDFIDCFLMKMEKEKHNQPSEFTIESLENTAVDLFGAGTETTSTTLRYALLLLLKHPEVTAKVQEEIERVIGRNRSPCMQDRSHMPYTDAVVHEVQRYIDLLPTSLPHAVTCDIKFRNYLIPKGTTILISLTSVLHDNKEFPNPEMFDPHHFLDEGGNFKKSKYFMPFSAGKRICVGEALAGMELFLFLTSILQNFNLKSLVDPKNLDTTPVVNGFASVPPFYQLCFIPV
Cytochrome P450 2C19 (Homo sapiens), sequence (P33261 whole entry, looked up): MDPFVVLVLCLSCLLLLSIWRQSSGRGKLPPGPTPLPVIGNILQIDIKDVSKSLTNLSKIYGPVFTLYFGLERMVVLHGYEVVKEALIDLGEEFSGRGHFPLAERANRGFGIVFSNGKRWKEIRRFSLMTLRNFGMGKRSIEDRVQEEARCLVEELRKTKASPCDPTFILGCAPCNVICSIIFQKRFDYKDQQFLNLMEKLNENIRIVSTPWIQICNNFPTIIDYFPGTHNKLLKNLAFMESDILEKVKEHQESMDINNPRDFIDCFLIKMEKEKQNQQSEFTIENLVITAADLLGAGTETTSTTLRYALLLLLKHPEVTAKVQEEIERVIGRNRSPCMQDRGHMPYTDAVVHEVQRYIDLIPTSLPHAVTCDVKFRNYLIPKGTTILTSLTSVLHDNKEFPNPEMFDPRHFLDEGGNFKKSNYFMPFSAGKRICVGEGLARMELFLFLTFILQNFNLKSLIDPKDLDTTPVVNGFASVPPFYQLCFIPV
Cytochrome P450 3A4 (Homo sapiens), sequence (P08684 whole entry, looked up): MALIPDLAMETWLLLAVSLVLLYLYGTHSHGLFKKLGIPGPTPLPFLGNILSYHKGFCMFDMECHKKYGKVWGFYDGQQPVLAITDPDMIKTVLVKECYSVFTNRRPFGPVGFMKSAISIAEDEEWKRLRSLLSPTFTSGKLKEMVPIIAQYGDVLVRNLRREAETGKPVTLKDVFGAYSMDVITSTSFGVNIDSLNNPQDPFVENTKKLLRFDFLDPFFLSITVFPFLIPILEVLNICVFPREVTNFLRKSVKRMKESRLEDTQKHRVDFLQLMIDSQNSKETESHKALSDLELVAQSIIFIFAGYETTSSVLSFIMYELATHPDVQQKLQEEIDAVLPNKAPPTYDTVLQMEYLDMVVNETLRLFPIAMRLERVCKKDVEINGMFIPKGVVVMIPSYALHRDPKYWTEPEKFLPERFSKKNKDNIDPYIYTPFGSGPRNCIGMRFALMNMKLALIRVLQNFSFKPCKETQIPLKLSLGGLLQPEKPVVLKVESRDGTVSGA
Alpha-galactosidase (Coffea arabica), sequence (Q42656 whole entry, looked up): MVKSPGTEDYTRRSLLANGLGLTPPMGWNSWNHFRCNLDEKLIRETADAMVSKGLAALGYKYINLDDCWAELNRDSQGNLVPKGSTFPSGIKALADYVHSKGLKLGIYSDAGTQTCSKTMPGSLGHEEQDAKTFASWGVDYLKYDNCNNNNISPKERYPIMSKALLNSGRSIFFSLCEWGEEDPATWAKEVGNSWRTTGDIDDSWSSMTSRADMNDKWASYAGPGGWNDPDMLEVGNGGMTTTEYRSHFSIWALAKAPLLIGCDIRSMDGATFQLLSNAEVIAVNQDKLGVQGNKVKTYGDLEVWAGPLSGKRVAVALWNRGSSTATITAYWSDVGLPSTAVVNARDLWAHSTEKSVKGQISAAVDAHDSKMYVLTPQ

Regarding `c1cc(Cc2cnc[nH]2)ccn1`, the Potency in assay [1] is 3980 nM (active). Also, the Potency entry in assay [2] was “inactive”.

For `COc1cc2c(cc1OC)C1C(=O)c3c(O)cc4c(c3OC1CO2)C=CC(C)(C)O4` (stereo unspecified), the Potency in assay [1] was 15800 nM (active). Moreover, in assay [2], the Potency entry was “inactive”.

As to `CC1Cc2c(cnc3c2CN(C)CC3)CO1` (stereo unspecified), the results for the activity change, negative = inhibition in assay [3], in assay [1] and in assay [4] were 12.6% [at 11.4 µM], -13.4% [at 11.4 µM] and 10.1% [at 11.4 µM], respectively. In assay [5], the activity, negative = inhibition was 9.03% [at 11.4 µM].

With `COc1cc2c3cc1Oc1c(OC)c(OC)cc4c1[C@@H](Cc1ccc(O)c(c1)Oc1ccc(cc1)C[C@@H]3N(C)CC2)N(C)CC4`, the Potency in assay [1] was 20000 nM (active). Also, the Potency result in assay [2] was “inactive”.

`CCC1CN2CCC1CC2C(Oc1cc2ccccc2c2ccccc12)c1ccnc2ccc(O)cc12` (stereo unspecified): the results for the activity change, negative = inhibition in assay [3], in assay [1] and in assay [4] were 22% [at 11.4 µM], -10.8% [at 11.4 µM] and -1.58% [at 11.4 µM], respectively. Moreover, the activity, negative = inhibition in assay [5] is 16.1% [at 11.4 µM].

Turning to `O=c1c2ccccc2c2ccccc2c(=O)n1-c1cc2c3ccccc3ccc2c2ccccc12`, the Potency was 316 nM (active) in assay [3] and 158 nM (active) in assay [5].

Turning to `CCN1C[C@@]2(COC)[C@H](O)C[C@H](OC)[C@@]34[C@@H]5C[C@@]6(O)[C@H](OC(=O)c7ccccc7)[C@H]5[C@@](OC(C)=O)([C@H]([C@@H](OC)[C@H]23)[C@H]14)[C@H](O)[C@@H]6OC`, the Potency result in assay [3], in assay [4] and in assay [5] was “inactive” each time.

`COc1ccc(-c2oc3cc(OC)ccc3c(=O)c2O)cc1`: the Potency in assay [1] was 12600 nM (active). The Potency entry in assay [2] is “inactive”.

With `O=C(OC1Cc2c(O)cc(O)cc2OC1c1cc(O)c(O)c(O)c1)c1cc(O)c(O)c(O)c1` (stereo unspecified), in assay [1], the Potency was 20000 nM (active). Also, the Potency result in assay [2] is “inactive”.

Turning to `COC1C=CC23c4cc5c(cc4CN(CC2O)C3C1)OCO5` (stereo unspecified), the Potency result in assay [2] was “inactive”.

`O=C1c2ccccc2-c2cc([N+](=O)[O-])c([N+](=O)[O-])cc21`: the Potency in assay [1] was 501 nM (active); in assay [4], 3160 nM (active); in assay [5], 398 nM (active). Moreover, the activity change, positive = activation in assay [2] is -119% [at 11.4 µM].

Turning to `CCCCCCCCCCCCCC(=O)OC1C(C)[C@@]2(O)C(C=C(CO)C[C@]3(O)C(=O)C(C)=C[C@H]23)[C@@H]2C(C)(C)[C@]12OC(C)=O` (stereo partly specified), the Potency entry in assay [1] and in assay [6] was “inactive” throughout. Besides, in assay [7], the outcome was inactive.

With `C[C@]12CCC3c4ccc(OC(=O)c5ccccc5)cc4CCC3C1CCC2=O` (stereo partly specified), in assay [2], the Potency result was “inactive”.

With `C[C@@]12CC[C@@H]3[C@@H](CC[C@H]4C[C@@H](O)CC[C@]43C)[C@H]1CC[C@@H]2c1cc(C(F)(F)F)n[nH]1`, the activity change, negative = inhibition in assay [1] was 103% [at 11.4 µM]. Further, the Potency in assay [2] and in assay [5] was 2510 nM (active) each time.

With `COc1cc2c(cc1OC)[C@@H]1C(=O)c3ccc4c(c3OC1CO2)CC(C(C)C)O4` (stereo partly specified), the Potency in assay [1] is 25100 nM (active). The Potency entry in assay [2] and in assay [6] was “inactive” throughout. In addition, the result in assay [7] was inactive.

Consider `BrC1C(Br)C(Br)C(Br)C(Br)C1Br` (stereo unspecified), for which, in assay [2], the Potency entry was “inactive”.

`COC(=O)NC/C=C\c1nc(CC/C=C\C(=O)O[C@H]2C[C@H]3CC(=O)O[C@@H](/C=C\CC(C)C)C[C@@H]4CC[C@H](C)[C@H](C[C@@H](OC)C[C@H](C2)O3)O4)co1`: in assay [1], the Potency is 5010 nM (active). In assay [2], the activity change, positive = activation is -81.2% [at 11.4 µM]. Further, in assay [5], the activity, negative = inhibition is 68.9% [at 11.4 µM].

For `O=C(O)c1cc2c(cc1S(=O)(=O)O)[C@H]1[C@@H]([C@H]3[C@H]2[C@@]2(Cl)C(Cl)=C(Cl)[C@]3(Cl)C2(Cl)Cl)[C@]2(Cl)C(Cl)=C(Cl)[C@@]1(Cl)C2(Cl)Cl`, the activity change, positive = activation in assay [2] was -41.4% [at 11.4 µM].

`CC[C@]1(O)CC(O[C@@H]2CC(N(C)C)C(O)C(C)O2)c2c(cc3c(c2O)C(=O)c2c(O)ccc(O)c2C3=O)C1C(=O)OC` (stereo partly specified): the Potency result in assay [1] and in assay [6] was “inactive” each time. In addition, the compound was called inactive in assay [7].

On to `Cc1c(N=C=O)cccc1N=C=O`, for which the Potency entry in assay [2] was “inactive”.

Take `Cc1ncc(CN2CC=C(c3ccccc3)CC2)c(N)n1`: the Potency result in assay [2] is “inactive”.

In the case of `CC(C)=CCC1=C(O)c2ccccc2C(=O)C1=O`, the Potency result in assay [2] was “inactive”.

On to `CN1[C@@H]2CC[C@H]1CC(NC(=O)c1nn(C)c3ccccc13)C2` (stereo partly specified), for which, in assay [1], the Potency entry was “inactive”. The outcome in assay [8] was inactive.

Regarding `COc1cc2c(cc1OC)[C@@H]1C(=O)c3ccc(OC)c(CC=C(C)C)c3OC1CO2` (stereo partly specified), the Potency in assay [1] was 3160 nM (active). Also, the Potency entry in assay [2] and in assay [6] was “inactive” in each case. Further, the outcome in assay [7] was inactive.

For `CC(C)CC(N)C1(c2ccc(Cl)cc2)CCC1` (stereo unspecified), the Potency in assay [1] is 1580 nM (active). For the same compound, the Potency result in assay [2] was “inactive”.

Turning to `CNC[C@H](O)c1ccc(OC(=O)C(C)(C)C)c(OC(=O)C(C)(C)C)c1`, the Potency result in assay [2] was “inactive”.

For the compound `c1ccc(CN2CCC3(CCc4ccccc43)CC2)cc1`, the Potency entry in assay [1] was “inactive”. The values for the Potency in assay [4] and in assay [5] were 6.3 nM (active) and 2510 nM (active), respectively.

In the case of `CCC(C)C(=O)OC1C[C@@]2(C)C(c3ccoc3)OC(=O)CC23OC2(C)OC34C(OC(=O)C(C)C)[C@]3(O)C(OC(=O)C5(C)OC5C)[C@]5(C)CC3(O)[C@](C)(C5CC(=O)OC)C14O2` (stereo partly specified), the Potency in assay [1] was 2510 nM (active). Further, the Potency result in assay [2] and in assay [6] was “inactive” throughout. The outcome in assay [7] was inactive.
